Experimental findings from PubChem BioAssay (NCI) are described below.

Compounds without any hit were thinned out: in the full panel of roughly 83,000, 20% have a hit.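 How to read the values: 0–100, growth inhibition (40 = 60% inhibited); 0, no net growth; -100 to 0, cell death (-40 = 40% of starting cells died; -100 = all dead).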 Values without a mark were called inactive. Active and inactive are the calls of the source. The calls were made as follows: active = growth percent below 10; inactive = the rest.

Among the test systems are HOP-92 NSCLC; 786-0 renal; MALME-3M melanoma; RXF 393 renal; EKVX NSCLC; SN12C renal; TK-10 renal; A498 renal; CCRF-CEM leukemia; RPMI-8226 leukemia; OVCAR-8 ovarian; OVCAR-5 ovarian; OVCAR-4 ovarian; SK-OV-3 ovarian; IGROV1 ovarian; NCI/ADR-RES ovarian; T-47D breast; MDA-MB-435 melanoma; MCF7 breast; HCT-116 colon.
Assay in all cases: NCI-60 one-dose screen, 48 h (100 = growth as untreated, 0 = no growth, -100 = all killed)
Holding throughout (conditions): 10 µM

In the case of `COC(=O)C[C@](O)(CCC(C)C)C(=O)O[C@@H]1C(OC)=C[C@]23CCCN2CCc2cc4c(cc2[C@H]13)OCO4`, the growth is -19.4% (active) with HOP-92 NSCLC; -46.8% (active) in the assay with 786-0 renal; -90.9% (active) with MALME-3M melanoma; -89.6% (active) with RXF 393 renal; -23.9% (active) with EKVX NSCLC; -26.7% (active) in the assay on SN12C renal. In addition, the growth with TK-10 renal was -23.8% (active); in the assay on A498 renal, -46.5% (active); in the assay with CCRF-CEM leukemia, -12% (active); with RPMI-8226 leukemia, -30.2% (active); in the assay with OVCAR-8 ovarian it was -62.9% (active); in the assay on OVCAR-5 ovarian, -35.9% (active). Also, the growth with OVCAR-4 ovarian is -42.4% (active); with SK-OV-3 ovarian, -25.6% (active); in the assay with IGROV1 ovarian, -29.3% (active); in the assay on NCI/ADR-RES ovarian, -29.7% (active); in the assay on T-47D breast, -24% (active); with MDA-MB-435 melanoma, -84% (active). For the same compound, the growth in the assay with MCF7 breast was -19.4% (active); with HCT-116 colon, -27.5% (active).
Regarding `CCC[Se]C(=O)c1ccc(C(=O)[Se]CCC)s1`, the growth was -57.8% (active) in the assay on HOP-92 NSCLC; 2.15% (active) in the assay on 786-0 renal; -82.4% (active) in the assay on MALME-3M melanoma; -41.3% (active) in the assay on RXF 393 renal; -79.7% (active) in the assay on EKVX NSCLC; -75% (active) with SN12C renal. For the same compound, the growth was -79.8% (active) with TK-10 renal; -64.9% (active) in the assay with A498 renal; 13.6% with CCRF-CEM leukemia; -5.8% (active) with RPMI-8226 leukemia; -51.1% (active) in the assay with OVCAR-8 ovarian; -35.6% (active) with OVCAR-5 ovarian. In addition, the growth in the assay on OVCAR-4 ovarian is 55.6%; with SK-OV-3 ovarian it was -31.1% (active); with IGROV1 ovarian it was -67.3% (active); in the assay with NCI/ADR-RES ovarian it was -53.9% (active); with T-47D breast, 30%; with MDA-MB-435 melanoma it was -61% (active). In addition, the growth with MCF7 breast is -34.6% (active); with HCT-116 colon it was -56% (active).
On to `CC12OOC(C)(OO1)C2CCC(=O)NCCCNc1ccnc2cc(Cl)ccc12` (stereo not given), for which the growth in the assay with HOP-92 NSCLC was 4.9% (active); with 786-0 renal, -12.2% (active); in the assay on MALME-3M melanoma, -94.6% (active); in the assay with RXF 393 renal it was 4.73% (active); in the assay with EKVX NSCLC, 85.6%; with SN12C renal, 91.9%. Also, the growth in the assay with TK-10 renal is 23.4%; in the assay on A498 renal, 114%; in the assay with CCRF-CEM leukemia it was 3.13% (active); in the assay with RPMI-8226 leukemia, 39%; in the assay on OVCAR-8 ovarian, 94.9%; in the assay on OVCAR-5 ovarian, 84.4%. In addition, the growth in the assay with OVCAR-4 ovarian is -42.2% (active); in the assay with SK-OV-3 ovarian, 103%; in the assay with IGROV1 ovarian, 67.1%; in the assay with NCI/ADR-RES ovarian, 99.9%; with T-47D breast, 40%; in the assay on MDA-MB-435 melanoma it was 93.8%. Moreover, the growth with MCF7 breast is 58.1%; in the assay on HCT-116 colon, 3.56% (active).
With `Cc1c2oc3c(C)ccc(C(=O)N[C@@H]4C(=O)N[C@H](C(C)C)C(=O)N5CCC[C@H]5C(=O)N(C)CC(=O)N(C)[C@@H](C(C)C)C(=O)OC4C)c3nc-2c(C(=O)N[C@@H]2C(=O)N[C@H](C(C)C)C(=O)N3CC(=O)C[C@H]3C(=O)N(C)CC(=O)N(C)[C@@H](C(C)C)C(=O)OC2C)c(N)c1=O` (stereo not given in full), the growth is -17.7% (active) in the assay on HOP-92 NSCLC; 19% in the assay with 786-0 renal; -14.5% (active) in the assay with MALME-3M melanoma; -78.8% (active) in the assay on RXF 393 renal; -12.5% (active) in the assay on EKVX NSCLC; 6.6% (active) in the assay with SN12C renal. Moreover, the growth was 5.82% (active) in the assay on TK-10 renal; -68.7% (active) in the assay on A498 renal; 2.91% (active) in the assay on CCRF-CEM leukemia; -13.1% (active) with RPMI-8226 leukemia; 0.349% (active) with OVCAR-8 ovarian; 5.55% (active) in the assay on OVCAR-5 ovarian. The growth in the assay with OVCAR-4 ovarian was 21%; with SK-OV-3 ovarian, 7.97% (active); in the assay on IGROV1 ovarian it was 17%; with NCI/ADR-RES ovarian it was 4.49% (active); in the assay with T-47D breast, -5% (active); with MDA-MB-435 melanoma, -66.1% (active). Also, the growth in the assay with MCF7 breast was 1.42% (active); in the assay with HCT-116 colon, 22.3%.
Consider `COc1cc2cc(C(=O)N3C[C@@H](CCl)c4c3cc(OC(=O)N3CCN(C)[C@@H]5CSSC[C@@H]53)c3ccccc43)[nH]c2c(OC)c1OC`, for which the growth was -4.54% (active) in the assay with HOP-92 NSCLC; -9.47% (active) in the assay on 786-0 renal; -70.3% (active) in the assay with MALME-3M melanoma; -80.7% (active) in the assay with RXF 393 renal; -56.1% (active) in the assay with EKVX NSCLC; -44.6% (active) in the assay with SN12C renal. Moreover, the growth was 13.8% with TK-10 renal; -22.4% (active) in the assay on A498 renal; -25.1% (active) in the assay on CCRF-CEM leukemia; -20.4% (active) with RPMI-8226 leukemia; -3.43% (active) in the assay with OVCAR-8 ovarian; -6.69% (active) in the assay with OVCAR-5 ovarian. Further, the growth with OVCAR-4 ovarian is -6.86% (active); in the assay with SK-OV-3 ovarian, -6.59% (active); in the assay on IGROV1 ovarian, 7.55% (active); in the assay on NCI/ADR-RES ovarian, -22.2% (active); in the assay on T-47D breast, -5.73% (active); with MDA-MB-435 melanoma it was -86.8% (active). Moreover, the results for the growth with MCF7 breast and in the assay with HCT-116 colon were -8.94% (active) and 5.27% (active), respectively.
`C[C@H]1[C@H](OC(=O)CCC(=O)N(CCCc2cn(-c3ccc(C#N)cc3)nn2)CCNc2ccnc3cc(Cl)ccc23)O[C@@H]2OC3(C)CC[C@H]4[C@H](C)CC[C@@H]1[C@@]24OO3`: the growth was 7.07% (active) in the assay on HOP-92 NSCLC; 50.7% in the assay on 786-0 renal; 13.3% in the assay on MALME-3M melanoma; 40.1% with RXF 393 renal; 53% with EKVX NSCLC; 58.9% in the assay on SN12C renal. The growth with TK-10 renal was 54.2%; in the assay with A498 renal, 110%; with CCRF-CEM leukemia, 15%; in the assay on RPMI-8226 leukemia it was 27%; with OVCAR-8 ovarian, 22.3%; in the assay with OVCAR-5 ovarian, 54.5%. Further, the growth is 41.9% in the assay with OVCAR-4 ovarian; 84.4% in the assay on SK-OV-3 ovarian; 44.5% in the assay on IGROV1 ovarian; 28.4% in the assay on NCI/ADR-RES ovarian; 32.1% in the assay with T-47D breast; 28.8% in the assay on MDA-MB-435 melanoma. For the same compound, the growth in the assay on MCF7 breast is -28% (active); with HCT-116 colon, 21.9%.
For `CCOC(=O)C1=C(Nc2ccccc2)C(=O)OC12C(=O)Nc1ccccc12` (stereo not given), the growth is 101% with HOP-92 NSCLC; 108% in the assay on 786-0 renal; 102% with MALME-3M melanoma; 119% in the assay with RXF 393 renal; 95.2% in the assay with EKVX NSCLC; 110% in the assay on SN12C renal. Further, the growth with TK-10 renal is 137%; with A498 renal, 120%; in the assay with CCRF-CEM leukemia it was 93.9%; in the assay with RPMI-8226 leukemia, 104%; in the assay with OVCAR-8 ovarian, 105%; in the assay with OVCAR-5 ovarian, 103%. Also, the growth was 107% in the assay with OVCAR-4 ovarian; 104% in the assay on SK-OV-3 ovarian; 102% in the assay with IGROV1 ovarian; 107% with NCI/ADR-RES ovarian; 110% in the assay on T-47D breast; 108% with MDA-MB-435 melanoma. Also, the growth in the assay with MCF7 breast is 95.6%; with HCT-116 colon, 109%.
